Screening data from PubChem BioAssay.
aSyn UTR act – Activators via SNCA 5'UTR binding, MLPCN. alpha-synuclein 5'UTR reporter, activators screen. activity score, % (tested at 7.5 µM), hits read low. hit rate 7.1% among 300,000; in the data active = activity score below about -60%
* = called active by the depositor. A selection follows.

c1ccc2[nH]c(NCc3ccc4c(c3)OCO4)nc2c1 was read as aSyn UTR act -180*.
Screening O=C1NCCN/C1=C\C(=O)c1cccc(Br)c1 returned aSyn UTR act -62*.
Screening O=C(Cc1cccs1)N/N=C/C=C/c1ccccc1 returned aSyn UTR act -70*.
Cc1cc(C)nc(Nc2n[nH]c(COc3ccccc3)n2)n1 was read as aSyn UTR act -110*.
`COc1cc(-c2noc(C)c2/C=C/c2cccc([N+](=O)[O-])c2)cc(OC)c1OC` gave aSyn UTR act 69.
Cc1csc2nc(CSc3ccc(Cl)cc3)cn12 was read as aSyn UTR act -103*.
Cc1c(C(=O)N2c3ccccc3CC2C)oc2ccccc12 (stereo not drawn) was read as aSyn UTR act -76*.
`O=C(NN=C1C2CC3CC(C2)CC1C3)c1cccs1` gave aSyn UTR act -87*.
For Cc1ccc(O)c(NC(=O)CCC2CCCCC2)c1 the results were aSyn UTR act -152*.
`Cc1ccc(N=Nc2ccc(O)c3ncccc23)cc1C` gave aSyn UTR act 74.
O=[N+]([O-])c1nn(-c2ccc3c(c2)OCCO3)n(O)c1=NC1CCCCCC1 was read as aSyn UTR act -91*.
For CCOC(=O)Nc1nc(-c2ccc(Cl)cc2Cl)cs1 the results were aSyn UTR act -97*.
Cc1cccc(C(=O)Nc2sc(C)c(-c3ccccc3)c2C#N)c1 was read as aSyn UTR act -260*.
For COC(=O)c1ccc(OCCOc2ccccc2)cc1 the results were aSyn UTR act -131*.
Screening CCOc1ccc2nc3cc(NCc4ccc(OC)cc4)ccc3c(N)c2c1 returned aSyn UTR act 109.
`COc1cc(OC)cc(-c2cc3nc(C)cc(N4CCN(C(=O)c5ccco5)CC4)n3n2)c1` gave aSyn UTR act -70*.
CC(C)(C)NC(=O)N1CCN(c2nc(-c3ccccc3)ns2)CC1 was read as aSyn UTR act -119*.
Screening O=C(NC1CCCCC1)c1ccc(S(=O)(=O)c2ccccc2Cl)c([N+](=O)[O-])c1 returned aSyn UTR act -95*.
CCc1cc2cc(C(=O)Nc3ccccc3F)sc2s1 was read as aSyn UTR act -134*.
COc1ccc(/C=C/C(=O)c2ccc(NC3=NCCCS3)cc2)cc1OC was read as aSyn UTR act -99*.
`COc1cc(/C=C/C(=O)c2ccc([N+](=O)[O-])o2)ccc1O` gave aSyn UTR act 67.
`CN(C)c1ccc(-c2nnn(Cc3ccccc3Br)n2)cc1` gave aSyn UTR act -66*.
`CN=c1sc(C(=O)Nc2cccc(Cl)c2)cc(=O)n1C` gave aSyn UTR act -140*.
CC(=O)c1cccc(NC(=S)NC(=O)c2ccc(C)cc2)c1 was read as aSyn UTR act -83*.
`Cc1cccc(-n2ncc3c(N4CCC5(CC4)OCCO5)ncnc32)c1` gave aSyn UTR act -82*.
`O=C1/C(=C/c2ccc(O)c(O)c2)SC(=S)N1Nc1ccccc1` gave aSyn UTR act -146*.
Screening CC(C)(C)C1(C)OC(=O)C(=Cc2ccc(OCC(=O)Nc3ccccc3)cc2)C(=O)O1 (stereo not drawn) returned aSyn UTR act -84*.
O=C(N/N=C/c1ccc2cccnc2c1)c1nc2ccccc2c(=O)[nH]1 was read as aSyn UTR act -83*.
CCCCC1CCC(c2nc(-c3cccnc3)no2)CC1 (stereo not drawn) was read as aSyn UTR act -92*.
Nc1nnc(/C=C/c2cccc([N+](=O)[O-])c2)s1 was read as aSyn UTR act -64*.
O=c1c(O)c(-c2ccc(O)c(O)c2)oc2cc(O)cc(O)c12 was read as aSyn UTR act -109*.
Screening CCc1ccc(NC(=O)Nc2ccon2)cc1 returned aSyn UTR act -136*.
Screening Cc1cc(SCC(=O)N/N=C/c2ccc(O)cc2O)c(C)cc1Br returned aSyn UTR act 78.
Cc1ccc2oc(-c3cccc(NC(=O)Cc4cccs4)c3)nc2c1 was read as aSyn UTR act -71*.
`CCCOc1ccc(OCCSc2nnc(N)s2)cc1` gave aSyn UTR act -89*.
CC(C)(C)c1cc[n+](/C(C(=S)Nc2ccccc2F)=C(/[O-])c2ccc3c(c2)OCCO3)cc1 was read as aSyn UTR act -74*.
Cc1ccc(Oc2nn[nH]n2)cc1 was read as aSyn UTR act -77*.
`S=C(Nc1ccc(OCc2ccccc2)cc1)Nc1cccc(Cl)c1Cl` gave aSyn UTR act -102*.
Screening Nc1ccccc1C(=O)N=Nc1[nH]c(N)c2ccccc12 returned aSyn UTR act -101*.
C=CCn1c(O)c(N=NC(=S)Nc2ccc(OC)c(Cl)c2)c2ccccc21 was read as aSyn UTR act 61.
`COc1ccc2nc(NC(=O)C3CCCO3)sc2c1` (stereo not drawn) gave aSyn UTR act -87*.
Screening COc1ccnc(N=CNOCc2ccc(C)cc2)c1C#N returned aSyn UTR act -100*.
C/C(N)=C(/C#N)C(=O)CSc1nnc(-c2ccc(OC(F)F)cc2)o1 was read as aSyn UTR act -204*.
`Cc1sc2ncnc(Sc3ccccc3C(=O)Nc3ccc(Br)cc3)c2c1C` gave aSyn UTR act -86*.
Nc1c(C(=O)Nc2ccccc2)sc2ncc([N+](=O)[O-])cc12 was read as aSyn UTR act -63*.
`CSc1nc(N(C)NC(=O)c2ccc(Cl)cc2)c2ccccc2n1` gave aSyn UTR act 93.
For COc1ccc(Br)cc1C(=O)Nc1cc(C)cc(C)c1 the results were aSyn UTR act -62*.
`CCc1n[nH]c(=S)n1/N=C/c1c(C)nn(-c2ccccc2)c1Cl` gave aSyn UTR act 106.
Cc1ccc(NC(=O)c2ccc3ccccc3n2)nc1 was read as aSyn UTR act -163*.
CCSc1nnc(NC(=O)c2ccc(Br)s2)s1 was read as aSyn UTR act -89*.
`C(#Cc1ccccc1)Cn1nnc2ccccc21` gave aSyn UTR act -98*.
For Cc1ccc(C(=O)Nc2cccc3cccnc23)cc1C the results were aSyn UTR act -87*.
C=CCn1c(=S)[nH]c2scc(-c3ccc(C)o3)c2c1=O was read as aSyn UTR act -69*.
Screening C/C(=N\NC(=O)c1cccc(C)c1O)c1ccc(NC(=O)Cc2ccccc2)cc1 returned aSyn UTR act -74*.
`CC(=O)Nc1ccc(/C=C/c2ccc3c([N+](=O)[O-])cccc3n2)cc1` gave aSyn UTR act -164*.
COc1ccc(/C=C/C(=O)C(C(N)=O)=C2SCCS2)cc1 was read as aSyn UTR act -109*.
O=C(CSc1nc2ccccc2[nH]1)c1ccco1 was read as aSyn UTR act -127*.
COc1ccc(-n2cnc3cc(NCc4cccs4)ccc32)cc1 was read as aSyn UTR act -69*.
`CC1CC1c1ccc(/C=C(\C#N)C(=O)Nc2ccccc2Cl)o1` (stereo not drawn) gave aSyn UTR act -192*.
For CCCC(=O)Nc1ccc(N2CCCCC2)cc1 the results were aSyn UTR act -116*.
Screening Cc1ccc2nc(-c3cccnc3SCC(=O)N3c4ccccc4CC3C)[nH]c2c1 (stereo not drawn) returned aSyn UTR act -80*.
`COc1ccccc1Nc1nnc(SCC(=O)N2CCCC2)s1` gave aSyn UTR act -77*.
